PubChem BioAssay AID1918 (Vanderbilt High Throughput Screening Facility, 2009)
Hit rate of the full screen: of about 130,000 compounds, about 2,500 (1.9%) were called active. Only a selection was taken, and actives are over-represented in it overall. Values without a mark were called inactive.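 Rule for the calls: active = signal ratio slope over the read window, or its plate-corrected B-score, at least 3 SD from the plate mean, either direction; inactive = the rest.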

biological target: ATP-sensitive inward rectifier potassium channel 1 (Homo sapiens) (UniProt P48048); experiment: Kir1.1 channel activity modulation, library screen – cell-based, thallium flux, MLSMR library, primary screen (AID 1918); settings: Tet-inducible ROMK, thallium flux fluorescence; at 10 µM; actives lie on both sides;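 note: B-score of the F/F0 ratio slope over 7 to 12 s after thallium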
Sequence (P48048 whole entry, looked up): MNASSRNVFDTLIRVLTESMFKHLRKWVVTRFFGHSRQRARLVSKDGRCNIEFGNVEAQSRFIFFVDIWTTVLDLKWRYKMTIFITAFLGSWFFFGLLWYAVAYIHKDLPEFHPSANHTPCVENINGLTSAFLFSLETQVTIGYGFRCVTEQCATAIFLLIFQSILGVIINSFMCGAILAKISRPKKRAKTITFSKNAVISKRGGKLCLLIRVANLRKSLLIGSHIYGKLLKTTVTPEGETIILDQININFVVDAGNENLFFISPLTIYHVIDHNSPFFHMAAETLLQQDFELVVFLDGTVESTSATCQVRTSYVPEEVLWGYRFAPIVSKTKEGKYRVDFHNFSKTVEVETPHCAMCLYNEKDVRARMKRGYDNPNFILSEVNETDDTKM

SMILES | B-score
N#Cc1c(-c2ccc(Cl)cc2)c2c([nH]c1=S)CCCC2 | -0.344
Cc1cc([N+](=O)[O-])nn1CCCC(=O)Nc1cccnc1Cl | 0.471
O=C(NCc1ccc(Cl)cc1)NCc1ccc(Cl)cc1 | -0.951
CCOc1ncccc1C(=O)OCC(=O)NC1CC1 | 0.144
CC(C)(C)CC(C)(C)NCC(O)COCCOc1ccc(Br)cc1 (stereo not given) | -3.09 (active)
CC1(C)C=C2[C@H]3CC[C@@H]4[C@@]5(C)CCC(=O)C(C)(C)[C@@H]5CC[C@@]4(C)[C@]3(C)CC[C@@]2(C(=O)O)CC1 | 3.78 (active)
COc1ccc2[nH]c(=O)c(CN(Cc3nnnn3CCc3ccccc3)CC3CCCO3)cc2c1 (stereo not given) | -1.17
Cc1ccc(N(C(=O)C(F)(F)F)C(C(=O)NC2CCCCC2)c2ccncc2)cc1C (stereo not given) | -0.0116
Cc1ccccc1CCN(CC(=O)NC1CCCCC1)C(=O)c1csnn1 | -3.14 (active)
Cc1nc2sc3c(c2c(=O)n1NC(=O)CCl)CCCC3 | -0.421
COc1ccc(C)cc1NC(=O)c1[nH]c(C)c(C(C)=O)c1C | -0.381
S=C(NCc1ccco1)Nc1ccc2c(c1)OCCO2 | 0.904
O=c1cc(-c2ccccc2)[nH]c2cc(F)ccc12 | 4.56 (active)
O=C(CN1CCC(O)(c2ccccc2)CC1)Nc1ccc2c(c1)OCCO2 | 0.414
CCNC(=O)CC1C(=O)N(c2ccc(OC)cc2)C(=S)N1CCc1ccncc1 (stereo not given) | 0.277
CCc1ccc(C(=O)OCC(=O)Nc2cccc(S(=O)(=O)NC3=NCCCCC3)c2)cc1 | -1.41
Cc1cccc(NC(=S)Nc2ccc(Cl)c(Cl)c2)c1 | 0.116
CCOCCCNCc1cc(Br)ccc1OCC | -0.61
COc1cc(NC(=S)NCc2ccc(S(N)(=O)=O)cc2)cc(OC)c1 | 2.23
Cc1ccccc1N1CCN(CCCOc2ccc3c(C)cc(=O)oc3c2)CC1 | -4.08 (active)
CCn1cc(C(=O)NCc2ccc3c(c2)OCO3)c2cc(OC)c(OC)cc2c1=O | 2.18
Cc1ccc2nc3n(c(=O)c2c1)CCC3 | 0.127
CNC(=S)NNC(=O)c1cccn(Cc2ccccc2)c1=O | 0.643
COc1ccc(NC(=S)Nc2ccc(S(N)(=O)=O)cc2)c(C)c1 | 0.982

SMILES | B-score
O=C(O)c1ccccc1C(=O)Nc1ccccc1[N+](=O)[O-] | -0.117
CCOc1ccc2cc(C#N)c(SCC(=O)OC)nc2c1 | -0.501
Cc1cccc(-n2c(C)cc(/C=N/NC(N)=S)c2C)c1 | 2.21
CCCOc1ccccc1C(=O)NCCCC(=O)O | 0.945
Cc1ccc(C(=O)OC2CCCN(C)C2)cc1 (stereo not given) | 0.17
COCCn1c(Cc2cccn2C)nnc1SCC(=O)Nc1nccs1 | -0.191
C=CCOC(=O)C1=C(C)N=C2SCCC(=O)N2C1/C=C/c1ccccc1OC (stereo not given) | -2.24
COc1ccccc1-n1c(C)nc2cc(C(=O)NCc3ccc4c(c3)OCO4)ccc21 | 2.52 (active)
CCOc1ccccc1N1CCN(C(=O)COc2ccc3c(C)cc(=O)oc3c2)CC1 | 0.824
Cc1ccc(C(=O)O)cc1NC(=O)c1ccc(Cn2nc(C)c(Cl)c2C)o1 | -0.188
Cc1ccc(NC(=O)CN2CCC(C(N)=O)CC2)cc1[N+](=O)[O-] | -0.771
CCCCOCCCNC(=O)c1ccccc1OCC | -0.181
O=C(N/C(=C\c1ccc(F)cc1)C(=O)N1CCCCCC1)c1ccccc1 | 0.658
Cc1nn(CC(=O)Nc2ccc3c(c2)OCO3)c(C)c1[N+](=O)[O-] | 0.634
O=C(CN1C(=O)NC2(CCCC2)C1=O)NCC1CCCO1 (stereo not given) | 0.00667
CCSc1sc(CC)cc1C=O | 4.04 (active)
S=C(c1ccc(-c2ccccc2)o1)N1CCCCC1 | -1.97
O=C(CN1C(=O)NC2(CCCCCC2)C1=O)NC1CC1 | -0.159
CN(C)/C=C/C(=O)c1cnc2sccn2c1=O | -0.835
Cc1cc(C)n(-c2nc(C(F)(F)F)nc3ccccc23)n1 | -0.0244
O=C(CN1CCN(S(=O)(=O)/C=C/c2ccccc2)CC1)Nc1ccc(N2CCOCC2)cc1 | 1.12
CCOc1ccc(N2CC(C(=O)NCCN3C(=O)S/C(=C\c4cccnc4)C3=O)CC2=O)cc1 (stereo not given) | 0.439
O=S(=O)(NCc1ccco1)c1cnc(Cl)c(Cl)c1 | 0.266
O=C1c2cccc3c([N+](=O)[O-])ccc(c23)C(=O)N1CC1CCCO1 (stereo not given) | -2.58 (active)

SMILES | B-score
COc1ccc(C(C)=O)cc1CSc1nc2nc(C)cc(C)n2n1 | 1.28
COC(=O)Cc1nc2ccccc2[nH]1 | -0.0215
CN(C)c1ccc(/C=N\S(=O)(=O)c2ccccc2)cc1 | 0.722
CC(C)OCC(O)CN1CCN(C(c2ccccc2)c2ccccc2)CC1 (stereo not given) | -0.0404
CCCCCCCCCCOC(=O)C[N+](C)(C)CC1CCCCC1O (stereo not given) | -1.79 (active)
CCOc1cccc(-n2nnnc2-c2ccc(OC)cc2)c1 | 2.1
Fc1ccc2[nH]c3c(N4CCN(Cc5ccc6c(c5)OCO6)CC4)ncnc3c2c1 | -3.14 (active)
COc1cccc(CN(C)CC(=O)NCc2ccccc2Cl)c1OC | -0.0981
Cc1ccc(-c2csc(NNC(=O)c3ccccc3)n2)cc1 | -0.0341
Cc1ccc(NC(=O)c2cccnc2C(=O)Nc2ccc(C)cc2)cc1 | 0.166
CN(C)S(=O)(=O)c1ccc(NC(=O)N2CCOCC2)cc1 | -0.469
COC(=O)C[n+]1cccc2ccccc21 | -4.33 (active)
CSc1nc2nc3c(c(=O)n2[nH]1)CCC3 | 1.45 (active)
Cc1cccn2c(=O)c3cc(C(=O)N4COCC4(C)C)n(C)c3nc12 | -4.56 (active)
CC(=O)N1CCN(c2cccc(C)c2C)CC1 | -0.0972
CCCCCOC(=O)c1ccc(N2C(=O)C3C4C=CC(C4)C3C2=O)cc1 (stereo not given) | -0.208
Cc1ccccc1C(OCC(O)CN1CCCCC1CCO)c1ccccc1 (stereo not given) | -4.16 (active)
Cc1ccc(SCCC(=O)NCc2ccccn2)cc1 | -0.142
Cc1ccccc1-n1nc(SCC(=O)O)sc1=S | -0.00827
CN(CC(=O)Nc1ccc(N2CCOCC2)cc1)CC(=O)Nc1ccccc1[N+](=O)[O-] | -0.00205
O=C(CCC1CCCN(C(=O)Cc2ccc(F)cc2)C1)N1CCN(c2ccccn2)CC1 (stereo not given) | 2.32
Nn1c(SCC(=O)Nc2nccs2)nncc1=O | 1.33
CCCC(=O)NC(=S)Nc1ccc(CN2CCOCC2)cc1 | 0.069
Cc1[nH]n(-c2cccc(Cl)c2)c(=O)c1/C=N/n1c(C)nc2ccccc2c1=O | 0.302

SMILES | B-score
COc1ccc(CCNC(=O)CCCCn2c(=O)[nH]c3ccccc3c2=O)cc1OC | 0.342
COc1cc(NC(=O)COC(=O)c2cnc(C)cn2)c(C)cc1[N+](=O)[O-] | -0.377
COc1cccc(C(=O)Nc2cccnc2)c1OC | 1.32
CN1CCNC(=O)C1CC(=O)N1CC=C(c2ccc(F)cc2)CC1 (stereo not given) | -0.128
CCOC(=O)C1CCCN(C(=O)COc2ccc(N(C)S(=O)(=O)c3ccc(C)cc3)cc2)C1 (stereo not given) | 0.882
Cc1nn(C)c(Oc2ccccc2)c1[N+](=O)[O-] | 0.573
COc1ccccc1NC(=O)C[n+]1ccccc1 | -0.558
Cc1ccc(C2C3=C(Nc4[nH]n(-c5ccccc5)c(=O)c42)c2ccccc2C3=O)cc1 (stereo not given) | -2.43
COc1ccc(Br)cc1C(=O)Nc1cccc(C)c1C | -2.34 (active)
O=C(N/N=C/c1ccccn1)c1ccc(S(=O)(=O)N2CCCCCC2)cc1 | 1.67
C/C(=N\N1CCN(Cc2ccc(C)cc2)CC1)c1ccco1 | -0.228
O=C(c1ccncc1)N1CCN(c2ccc3ccccc3n2)CC1 | -0.138
COc1ccc2c(c1)CCC/C2=N\OC(=O)c1ccccc1F | -0.245
CCOC(=O)C1=C(CN2CCCCCC2)NC(=O)NC1c1cccc([N+](=O)[O-])c1 (stereo not given) | -1.02
Cc1csc(NC(=O)CSc2ccc(-c3ccc(F)cc3)nn2)n1 | -0.896
O=C(c1ccc2c(c1)C(=O)N(c1ccc(Cl)cc1)C2=O)N1CCN(c2ccccn2)CC1 | 0.202
Cc1cc2cc(CN(Cc3cccs3)Cc3nnnn3CC3CCCO3)c(=O)[nH]c2cc1C (stereo not given) | -5.43 (active)
Cc1nc(-c2ccccc2)sc1C(=O)/C=C/N(C)C | 0.143
Cc1ccc(NC(=O)C(=O)NCC2CCN(C(=O)c3cccc([N+](=O)[O-])c3)CC2)cc1 | 0.475
NC(=O)C1CCN(C(=O)COc2cccc3cccnc23)CC1 | 0.124
CN(C)CCCN(Cc1cc2cc3c(cc2[nH]c1=O)OCCO3)C(=O)NC1CCCCC1 | 0.033
CNc1nccc(-c2ccc(Cl)cc2)c1C#N | -3.41 (active)
CCCN(Cc1cc2cccc(C)c2[nH]c1=O)S(C)(=O)=O | -0.178
